Among the data in PubChem BioAssay AID743366 (National Center for Advancing Translational Sciences (NCATS), 2014) are activity (normalised, proliferation) values, retold here.

The structures appear in SMILES notation.

The nature of the assay: qHTS profiling of inhibitors of Plasmodium falciparum (HB3) proliferation (acoustic dispense). Conditions: P. falciparum HB3 in erythrocytes, SYBR Green, 72 h; at 49.8 µM (top of the series) unless noted. The text has this:
Plasmodium falciparum is a virulent malarial parasite that kills 1-2 million people worldwide each year. Transmitted by mosquitoes, the sporozoite form of the parasite enters the blood stream to infect hepatocytes, where they become merozoites that infect red blood cells (erythrocytes). Within erythrocytes, merozoites begin a […] cycle of growth and division, after which the parasite is released to infect new red blood cells. Gametocytes, which form within erythrocytes as well, circulate in the bloodstream and are ingested by the mosquito, thereby completing the life cycle. To profile malarial isolates for differential chemical responses and to identify inhibitors of malarial growth, an assay that measures P. falciparum growth and replication within erythrocytes was employed. This assay uses a DNA binding fluorescent dye (SYBR Green) to detect parasite DNA following cell lysis. Because mature erythrocytes lack DNA, only Plasmodium-derived DNA is detected.
The SYBR Green viability assay was adapted from a method described previously (Plouffe et al., 2008). For screening 3 ul culture medium was dispensed into 1536 well black clear bottom plates (Aurora Biotechnologies) using a Multidrop Combi (Thermo Fisher Scientific Inc.), 23 nL of compounds in DMSO were added by an acoustic dispenser (EDC Biosystems), and 5 ul of erythrocytes infected with P. falciparum (0.3% parasitemia, 2.5% hematocrit final concentration) were added. The plates were incubated at 37 C in a humidified incubator in 5% CO2 for 72 h, and 2 ul lysis buffer (20 mM Tris HCl, 10 mM EDTA, 0.16% saponin, 1.6% triton X, 10X SYBR Green I supplied as 10,000X […] by Invitrogen) was added to each well. The plates were mixed for 25 sec with gentle shaking and incubated overnight at room temperature in the dark. The following morning, fluorescence intensity at 485(14) nm excitation and 535(25) nm emission wavelengths was measured on an EnVision (Perkin Elmer) plate reader. Plate reads were normalized relative to the control inhibitor (0.29 uM artemisinin) and vehicle (DMSO) wells present on each plate and then corrected by an algorithm using vehicle-only control plates at the beginning and end of the compound plate stack.
A general note: qHTS replaces the single test concentration by a dilution series.
`COc1cc([C@@H]2c3cc4c(cc3[C@@H](O[C@@H]3O[C@@H]5CO[C@@H](c6cccs6)O[C@@H]5[C@H](O)[C@@H]3O)[C@H]3COC(=O)[C@H]23)OCO4)cc(OC)c1O`: the activity (normalised, proliferation) is -0.0351%.

On to `C[C@H]1[C@@H](OC(=O)CCC(=O)O)O[C@@H]2O[C@@]3(C)CC[C@@H]4[C@H](C)CC[C@@H]1[C@@]24OO3`, for which the activity (normalised, proliferation) is -0.479%.

With `CSc1cccc(Nc2ncc3cc(-c4c(Cl)cccc4Cl)c(=O)n(C)c3n2)c1`, the activity (normalised, proliferation) stood at 3%.

With `CCCCN(CCCC)CC(O)c1cc(Cl)cc2c1-c1ccc(Cl)cc1C2=Cc1ccc(Cl)cc1` (stereo not given), the activity (normalised, proliferation) was -1.5%.

`COc1ccc(-c2nc(N3CCOCC3)c3sc(CN(C)c4ncc(C(=O)NO)cn4)cc3n2)cn1`: the activity (normalised, proliferation) was -1.14%.

Consider `CC(C)N=C(N)N=C(N)Nc1ccc(Cl)cc1`, for which the activity (normalised, proliferation) was -0.113%.

On to `C=CCNC1=C2C[C@@H](C)C[C@H](OC)[C@@H](O)[C@@H](C)C=C(C)[C@H](OC(N)=O)[C@@H](OC)C=CC=C(C)C(=O)NC(=CC1=O)C2=O`, for which the activity (normalised, proliferation) was -2.45%.

On to `Cn1c(=O)n(-c2ccc(C(C)(C)C#N)cc2)c2c3cc(-c4cnc5ccccc5c4)ccc3ncc21`, for which the activity (normalised, proliferation) turned out to be 1.54%.

Regarding `C=CCn1c(=O)c2cnc(Nc3ccc(N4CCN(C)CC4)cc3)nc2n1-c1cccc(C(C)(C)O)n1`, the activity (normalised, proliferation) was -0.406%.

For `O=C1c2ccccc2-[n+]2ccc3c([nH]c4ccccc43)c21`, the activity (normalised, proliferation) was found to be 4.27%.

Take `CN([C@@H](Cc1ccc(OS(=O)(=O)c2cccc3cnccc23)cc1)C(=O)N1CCN(c2ccccc2)CC1)S(=O)(=O)c1cccc2cnccc12`: the activity (normalised, proliferation) was 0.0465%.

In the case of `CC(C)C[C@H](NC(=O)[C@H](CCc1ccccc1)NC(=O)CN1CCOCC1)C(=O)N[C@@H](Cc1ccccc1)C(=O)N[C@@H](CC(C)C)C(=O)[C@@]1(C)CO1`, the activity (normalised, proliferation) amounted to 0.732%.

For the compound `COCCn1c2c([n+](Cc3cnccn3)c1C)C(=O)c1ccccc1C2=O`, the activity (normalised, proliferation) was -1.3%.

On to `CN(Cc1cnc2nc(N)nc(N)c2n1)c1ccc(C(=O)N[C@@H](CCC(=O)O)C(=O)O)cc1`, for which the activity (normalised, proliferation) came out at 0.621%.

As to `COc1ccc(-c2ccc3ncc4c(c3c2)n(-c2ccc(N3CCNCC3)c(C(F)(F)F)c2)c(=O)n4C)cn1`, the activity (normalised, proliferation) amounted to 5.42%.

For the compound `COC(=O)c1ccc2c(C(=Nc3ccc(N(C)C(=O)CN4CCN(C)CC4)cc3)c3ccccc3)c(O)[nH]c2c1`, the activity (normalised, proliferation) stood at 35.3%.

For `NC1CCC(Nc2nc(Nc3ccc(C(=O)N4CCCCC4)cc3)c3ncn(-c4cccc(F)c4)c3n2)CC1` (stereo not given), the activity (normalised, proliferation) is -0.546%.

`Cc1[nH]c2ccccc2c1CCNCc1ccc(C=CC(=O)NO)cc1`: the activity (normalised, proliferation) is -2.24%.

With `COC(=O)[C@]12CCC(C)(C)C[C@@H]1[C@@H]1C(=O)C=C3[C@@]4(C)C=C(C#N)C(=O)C(C)(C)[C@@H]4CC[C@@]3(C)[C@]1(C)CC2`, the activity (normalised, proliferation) was found to be 41.4%.

On to `CCc1cc(Nc2nccc(-c3c(-c4ccc(OC)c(C(=O)Nc5c(F)cccc5F)c4)nc4ccccn34)n2)c(OC)cc1N1CCC(N2CCN(S(C)(=O)=O)CC2)CC1`, for which the activity (normalised, proliferation) was 0.0178%.

Regarding `CCc1nc(N)nc(N)c1-c1ccc(Cl)cc1`, the activity (normalised, proliferation) is 0.0675%.

Take `CCN(CC)CCCC(C)Nc1ccnc2cc(Cl)ccc12` (stereo not given): the activity (normalised, proliferation) was -0.388%.

In the case of `CN[C@@H](C)C(=O)N[C@H]1CCCC[C@H]2CC[C@@H](C(=O)N[C@@H](c3ccccc3)c3cn(CCCCc4ccc(CCCCn5cc([C@@H](NC(=O)[C@@H]6CC[C@@H]7CCCC[C@H](NC(=O)[C@H](C)NC)C(=O)N76)c6ccccc6)nn5)cc4)nn3)N2C1=O`, the activity (normalised, proliferation) came to 0.411%.

For the compound `COc1cc(NC(C)CCCN)c2ncccc2c1` (stereo not given), the activity (normalised, proliferation) amounted to 0.241%.

Regarding `CC1(C)N=C(N)N=C(N)N1c1ccc(Cl)cc1`, the activity (normalised, proliferation) was -0.199%.

For `Cn1cc(CNCC2CCN(c3ncc(C(=O)NO)cn3)CC2)c2ccccc21`, the activity (normalised, proliferation) was -0.786%.

Consider `CN(C)c1ccc2nc3ccc(=[N+](C)C)cc-3sc2c1`, for which the activity (normalised, proliferation) worked out at 19.1%.

Regarding `Cc1nc2cnc3ccc(C#Cc4cccnc4)cc3c2n1-c1ccc(C(C)(C)C#N)cc1`, the activity (normalised, proliferation) turned out to be 1.13%.

Take `CO[C@H]1O[C@@H]2O[C@@]3(C)CC[C@@H]4[C@@H](C)CC[C@@H]([C@H]1C)[C@@]24OO3`: the activity (normalised, proliferation) was -0.929%.

As to `CC(Sc1nc2ccccc2[nH]1)C(=O)NN=Cc1cc(Br)ccc1O` (stereo not given), the activity (normalised, proliferation) was -0.944% [at 4.15 µM].

For `NC(=NCCCCCCN=C(N)N=C(N)Nc1ccc(Cl)cc1)N=C(N)Nc1ccc(Cl)cc1`, the activity (normalised, proliferation) turned out to be 8.37%.

With `Cn1cnc(=N)c2[nH]cnc21`, the activity (normalised, proliferation) turned out to be 1.41%.

For `O=C1C(=O)c2ccccc2C(O)=C1C1CCC(c2ccc(Cl)cc2)CC1` (stereo not given), the activity (normalised, proliferation) was found to be 3.49%.

For `Cn1c(=O)c(-c2c(Cl)cccc2Cl)cc2cnc(Nc3cccc(C(=O)O)c3)nc21`, the activity (normalised, proliferation) was 16.3%.

On to `Cc1nc2c(C#N)cccc2n1-c1ccc(C(=O)NC2CC2)s1`, for which the activity (normalised, proliferation) came to 1.48%.

Regarding `CC(=O)Nc1nc(C)c(-c2ccc(Cl)c(S(=O)(=O)NCCO)c2)s1`, the activity (normalised, proliferation) is -1.46%.

For `CC[C@@]1([C@@H]2O[C@@H]([C@H]3O[C@@](O)(CO)[C@H](C)C[C@H]3C)C[C@H]2C)CC[C@H]([C@]2(C)CC[C@]3(C[C@H](O)[C@@H](C)[C@@H]([C@@H](C)[C@@H](OC)[C@H](C)C(=O)O)O3)O2)O1`, the activity (normalised, proliferation) turned out to be 1.41% [at 23.2 µM].

Turning to `CN(C)c1ccc(C(=C2C=CC(=[N+](C)C)C=C2)c2ccc(N(C)C)cc2)cc1`, the activity (normalised, proliferation) came out at 108%.

As for `COc1ccc(-c2cc3c(C)nc(N)nc3n(C3CCC(OCCO)CC3)c2=O)cn1` (stereo not given), the activity (normalised, proliferation) was -1.37%.

In the case of `C[C@H]1Cc2c([nH]c3cc(Cl)c(F)cc23)[C@@]2(N1)C(=O)Nc1ccc(Cl)cc12`, the activity (normalised, proliferation) was -0.548%.
